The full data set covers some 7,900 targets. This sample favours those with a hit. About 0.6% of all pairs of compound and target were hits. Unmarked numbers belong to inactive results.
How the values were obtained:
Assay in all cases: log2 fold change, soluble protein after heating vs DMSO (PISA); higher = thermal stabilisation; K562 cells, 10 uM, 30 min; active = over 0.2 and 3.5 SD of the protein, either way, in both replicates (recomputed)
[1] = compound: C1=CC=C(C=C1)[C@H](COC2=CC3=C(C=C2)NC(=O)N3)NC(=O)C4=CC=CN(C4=O)CC5=CC(=C(C=C5)F)F
Procedure, shortened: (§1)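 Values are thermal stability changes relative to control samples and are taken from duplicates. They are stated as log2 fold changes. Before quantification by TMTpro 16plex LC-MS/MS with equalised channel sums, K562 cells at 2×10^6 cells/mL were treated with 10 μM compound for 30 min, heated in aliquots for 3 min across 48°C-58°C, pooled, extracted in PBS with 0.5% NP-40 at 4°C, and centrifuged at 21,000xg for 90 min to give the soluble supernatant.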

[2] = compound: CC1=C(SC2=C1C(=N[C@H](C3=NN=C(N32)C)CC(=O)N)C4=CC=C(C=C4)Cl)C
Procedure, shortened: as §1

[3] = compound: CC1=C2C(=CC=C1)N=C(N(C2=O)C3=CC=CC=C3C)CN4C=NC5=C(N=CN=C54)N
Procedure, shortened: as §1

[4] = compound: Cc1sc2c(c1C)C(c1ccc(Cl)cc1)=N[C@@H](CC(=O)OC(C)(C)C)c1nnc(C)n1-2
Procedure, shortened: as §1

[5] = compound: c1ccc([C@@H]2C[C@H]2NC2CCNCC2)cc1
Procedure, shortened: as §1

UniProt Q5QP82, sequence (Q5QP82 whole entry, looked up): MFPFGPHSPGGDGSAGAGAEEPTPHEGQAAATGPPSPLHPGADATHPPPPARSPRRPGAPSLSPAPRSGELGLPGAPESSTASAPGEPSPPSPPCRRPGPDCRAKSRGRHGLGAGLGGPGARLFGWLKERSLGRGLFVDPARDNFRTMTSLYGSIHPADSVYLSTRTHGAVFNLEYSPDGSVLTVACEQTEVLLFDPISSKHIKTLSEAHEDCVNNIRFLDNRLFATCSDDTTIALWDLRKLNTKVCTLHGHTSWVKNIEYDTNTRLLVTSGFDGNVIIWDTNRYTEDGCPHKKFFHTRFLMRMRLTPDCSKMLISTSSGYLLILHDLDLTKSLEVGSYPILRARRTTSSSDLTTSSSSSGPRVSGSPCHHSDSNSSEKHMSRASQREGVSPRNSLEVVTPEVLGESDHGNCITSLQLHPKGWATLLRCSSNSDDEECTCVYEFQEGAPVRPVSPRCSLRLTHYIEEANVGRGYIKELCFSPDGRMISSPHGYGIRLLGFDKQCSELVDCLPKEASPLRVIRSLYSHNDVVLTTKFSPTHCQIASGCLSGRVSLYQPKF
UniProt Q16850, sequence (Q16850 whole entry, looked up): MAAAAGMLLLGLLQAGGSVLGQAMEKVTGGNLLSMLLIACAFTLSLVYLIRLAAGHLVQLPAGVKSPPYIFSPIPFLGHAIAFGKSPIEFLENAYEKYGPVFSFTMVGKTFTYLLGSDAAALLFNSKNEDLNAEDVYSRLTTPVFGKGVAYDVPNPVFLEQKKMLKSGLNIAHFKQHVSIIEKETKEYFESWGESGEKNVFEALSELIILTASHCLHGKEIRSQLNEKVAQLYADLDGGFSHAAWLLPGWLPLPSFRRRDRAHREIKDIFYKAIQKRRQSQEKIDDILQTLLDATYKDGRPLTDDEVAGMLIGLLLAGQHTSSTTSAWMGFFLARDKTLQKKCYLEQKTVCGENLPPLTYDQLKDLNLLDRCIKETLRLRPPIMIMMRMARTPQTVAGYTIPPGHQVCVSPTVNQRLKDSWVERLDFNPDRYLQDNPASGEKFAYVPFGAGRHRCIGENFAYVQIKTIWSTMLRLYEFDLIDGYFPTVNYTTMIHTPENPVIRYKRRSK
UniProt Q9H2U1, sequence (Q9H2U1 whole entry, looked up): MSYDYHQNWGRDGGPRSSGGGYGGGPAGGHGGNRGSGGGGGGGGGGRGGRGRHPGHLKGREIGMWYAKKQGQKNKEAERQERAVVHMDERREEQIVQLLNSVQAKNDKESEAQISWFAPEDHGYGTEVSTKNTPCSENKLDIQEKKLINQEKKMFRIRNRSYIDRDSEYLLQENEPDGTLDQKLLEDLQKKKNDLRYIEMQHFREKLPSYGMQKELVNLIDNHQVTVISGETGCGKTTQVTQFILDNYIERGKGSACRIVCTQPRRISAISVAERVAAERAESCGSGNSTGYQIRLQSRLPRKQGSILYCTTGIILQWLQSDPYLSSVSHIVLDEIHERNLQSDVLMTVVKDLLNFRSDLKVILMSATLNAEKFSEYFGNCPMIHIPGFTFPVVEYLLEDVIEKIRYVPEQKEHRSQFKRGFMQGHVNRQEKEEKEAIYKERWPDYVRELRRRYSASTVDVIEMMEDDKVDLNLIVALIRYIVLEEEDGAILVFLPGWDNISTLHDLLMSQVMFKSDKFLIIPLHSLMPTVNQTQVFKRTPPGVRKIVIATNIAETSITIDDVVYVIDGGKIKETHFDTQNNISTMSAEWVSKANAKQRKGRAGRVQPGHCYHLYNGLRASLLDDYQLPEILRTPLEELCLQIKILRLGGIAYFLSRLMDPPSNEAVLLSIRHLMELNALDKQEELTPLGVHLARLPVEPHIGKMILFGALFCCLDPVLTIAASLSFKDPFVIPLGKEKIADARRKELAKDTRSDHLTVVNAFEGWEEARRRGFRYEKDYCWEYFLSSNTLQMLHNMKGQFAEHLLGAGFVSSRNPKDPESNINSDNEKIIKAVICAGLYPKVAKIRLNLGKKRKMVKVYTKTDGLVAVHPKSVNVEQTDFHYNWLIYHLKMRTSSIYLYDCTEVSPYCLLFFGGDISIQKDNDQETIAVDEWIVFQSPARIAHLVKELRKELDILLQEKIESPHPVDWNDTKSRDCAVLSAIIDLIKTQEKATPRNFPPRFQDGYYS
UniProt P60842, sequence (P60842 whole entry, looked up): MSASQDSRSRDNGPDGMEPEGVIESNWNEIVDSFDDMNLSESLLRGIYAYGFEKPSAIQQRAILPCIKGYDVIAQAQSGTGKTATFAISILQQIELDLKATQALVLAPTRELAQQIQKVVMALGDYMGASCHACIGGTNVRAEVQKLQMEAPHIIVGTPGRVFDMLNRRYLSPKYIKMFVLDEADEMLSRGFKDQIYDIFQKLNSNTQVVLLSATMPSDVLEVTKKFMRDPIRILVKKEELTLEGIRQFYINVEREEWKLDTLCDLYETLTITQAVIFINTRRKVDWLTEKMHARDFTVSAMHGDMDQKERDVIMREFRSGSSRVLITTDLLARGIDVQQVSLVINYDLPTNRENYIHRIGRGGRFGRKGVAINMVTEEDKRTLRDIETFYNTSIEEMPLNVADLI
UniProt O15121, sequence (O15121 whole entry, looked up): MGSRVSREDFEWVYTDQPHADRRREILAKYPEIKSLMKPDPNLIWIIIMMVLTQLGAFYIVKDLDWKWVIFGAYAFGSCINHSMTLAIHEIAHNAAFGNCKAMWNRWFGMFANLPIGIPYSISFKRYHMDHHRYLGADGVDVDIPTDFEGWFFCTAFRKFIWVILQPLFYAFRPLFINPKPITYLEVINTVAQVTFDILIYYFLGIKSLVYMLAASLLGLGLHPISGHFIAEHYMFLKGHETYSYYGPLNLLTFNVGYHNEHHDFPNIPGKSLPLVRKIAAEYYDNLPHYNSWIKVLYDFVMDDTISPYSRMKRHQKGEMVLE
UniProt P09668, sequence (P09668 whole entry, looked up): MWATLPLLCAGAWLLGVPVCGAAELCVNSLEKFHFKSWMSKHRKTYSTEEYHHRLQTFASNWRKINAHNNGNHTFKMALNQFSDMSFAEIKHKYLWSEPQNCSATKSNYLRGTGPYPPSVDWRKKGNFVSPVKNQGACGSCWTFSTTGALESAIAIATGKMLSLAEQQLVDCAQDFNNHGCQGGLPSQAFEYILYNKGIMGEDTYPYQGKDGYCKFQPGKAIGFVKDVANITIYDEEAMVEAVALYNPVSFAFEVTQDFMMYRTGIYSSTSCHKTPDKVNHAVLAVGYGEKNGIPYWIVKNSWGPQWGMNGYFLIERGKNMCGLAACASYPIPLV
UniProt Q15910, sequence (Q15910 whole entry, looked up): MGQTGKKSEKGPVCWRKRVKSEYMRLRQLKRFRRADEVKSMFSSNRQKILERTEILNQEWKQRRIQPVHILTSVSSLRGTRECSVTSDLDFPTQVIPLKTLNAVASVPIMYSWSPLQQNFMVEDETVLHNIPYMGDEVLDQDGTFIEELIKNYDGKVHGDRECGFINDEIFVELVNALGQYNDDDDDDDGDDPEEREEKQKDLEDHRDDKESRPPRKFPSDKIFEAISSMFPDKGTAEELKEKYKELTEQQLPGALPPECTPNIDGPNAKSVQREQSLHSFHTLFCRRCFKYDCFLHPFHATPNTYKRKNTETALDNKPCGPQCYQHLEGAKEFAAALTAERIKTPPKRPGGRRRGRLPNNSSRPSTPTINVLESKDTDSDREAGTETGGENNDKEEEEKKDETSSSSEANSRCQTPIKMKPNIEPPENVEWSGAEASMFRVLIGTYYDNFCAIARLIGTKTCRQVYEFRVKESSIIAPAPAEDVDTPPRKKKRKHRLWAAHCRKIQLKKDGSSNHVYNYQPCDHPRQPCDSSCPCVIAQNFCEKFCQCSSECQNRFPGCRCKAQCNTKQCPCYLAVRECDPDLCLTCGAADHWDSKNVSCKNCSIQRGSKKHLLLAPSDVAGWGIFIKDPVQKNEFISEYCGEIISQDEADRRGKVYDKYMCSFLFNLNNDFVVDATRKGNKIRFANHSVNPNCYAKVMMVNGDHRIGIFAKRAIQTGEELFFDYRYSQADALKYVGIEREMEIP
UniProt Q8TCE6, sequence (Q8TCE6 whole entry, looked up): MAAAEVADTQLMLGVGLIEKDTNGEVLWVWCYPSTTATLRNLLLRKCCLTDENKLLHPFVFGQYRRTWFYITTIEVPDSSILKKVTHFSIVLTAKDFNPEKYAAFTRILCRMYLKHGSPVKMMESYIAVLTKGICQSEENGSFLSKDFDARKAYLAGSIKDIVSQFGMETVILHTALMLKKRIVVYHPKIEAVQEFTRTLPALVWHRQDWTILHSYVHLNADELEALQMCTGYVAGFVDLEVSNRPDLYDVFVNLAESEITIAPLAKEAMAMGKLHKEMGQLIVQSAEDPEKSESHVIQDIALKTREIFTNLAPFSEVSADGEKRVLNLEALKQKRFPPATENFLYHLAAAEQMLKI
UniProt O43237, sequence (O43237 whole entry, looked up): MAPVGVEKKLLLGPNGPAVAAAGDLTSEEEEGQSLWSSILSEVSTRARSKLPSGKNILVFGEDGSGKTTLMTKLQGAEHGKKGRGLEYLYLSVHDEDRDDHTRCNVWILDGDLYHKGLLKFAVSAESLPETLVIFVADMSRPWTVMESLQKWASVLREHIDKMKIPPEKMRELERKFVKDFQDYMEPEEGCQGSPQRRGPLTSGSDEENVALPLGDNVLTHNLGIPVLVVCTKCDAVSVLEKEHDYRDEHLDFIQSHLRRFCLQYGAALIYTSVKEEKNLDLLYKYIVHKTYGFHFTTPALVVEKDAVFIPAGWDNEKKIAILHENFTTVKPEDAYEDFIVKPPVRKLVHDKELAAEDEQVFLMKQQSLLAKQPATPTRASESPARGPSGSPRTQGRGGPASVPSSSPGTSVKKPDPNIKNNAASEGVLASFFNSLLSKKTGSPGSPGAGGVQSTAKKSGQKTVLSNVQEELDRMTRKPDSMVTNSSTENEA
UniProt O60573, sequence (O60573 whole entry, looked up): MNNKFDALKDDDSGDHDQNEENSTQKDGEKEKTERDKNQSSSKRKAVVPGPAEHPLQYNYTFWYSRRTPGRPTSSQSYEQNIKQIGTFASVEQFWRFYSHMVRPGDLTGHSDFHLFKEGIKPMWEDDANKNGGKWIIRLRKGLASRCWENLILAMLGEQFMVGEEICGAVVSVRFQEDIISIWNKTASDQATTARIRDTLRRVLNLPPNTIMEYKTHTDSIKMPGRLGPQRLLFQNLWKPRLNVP

Target | log2 fold change [1] | log2 fold change [2] | log2 fold change [3] | log2 fold change [4] | log2 fold change [5]
EIF4A1 (UniProt P60842) | -0.043 | 0.096 | 0.05 | -0.005 | -0.042
EGR1 (UniProt P18146) | 0.034 | 0.241 | -0.097 | 0.705 | 0.07
DYNC1I2 isoform 5 (UniProt Q13409) | 0.019 | 0.021 | -0.006 | -0.033 | -0.019
FAM118A (UniProt Q9NWS6) | -0.079 | 0.05 | -0.102 | -0.021 | 0.003
DDX46 (UniProt Q7L014) | -0.059 | 0.09 | 0.184 | -0.064 | 0
DHX36 (UniProt Q9H2U1) | 0.037 | -0.087 | -0.094 | 0.091 | 0.015
DHFR (UniProt P00374) | -0.077 | -0.014 | 0.083 | 0.058 | 0.396
DHCR7 (UniProt Q9UBM7) | -0.061 | 0 | 0.093 | -0.186 | 1.06 (active)
EZH2 isoform 2 (UniProt Q15910) | 0.023 | -0.056 | -0.14 | 0.016 | -0.034
CYBA (UniProt P13498) | 0.007 | 0.034 | -0.013 | 0.027 | 0.031
EIF4E2 (UniProt O60573) | -0.043 | -0.01 | -0.007 | -0.06 | 0.055
DDB1 (UniProt Q16531) | 0.023 | -0.003 | 0.01 | 0 | 0.016
DDOST (UniProt P39656) | 0.018 | -0.009 | -0.078 | -0.022 | 0
CYP51A1 (UniProt Q16850) | -0.096 | 0.055 | -0.037 | -0.01 | -0.001
DENND10 (UniProt Q8TCE6) | 0.035 | 0.083 | 0.103 | 0.057 | -0.008
DPP8 (UniProt Q6V1X1) | -0.112 | 0.029 | 0.145 | -0.033 | 0.005
EDC4 (UniProt Q6P2E9) | 0.02 | -0.004 | 0.075 | 0.023 | 0.024
DEGS1 (UniProt O15121) | 0.083 | 0.04 | -0.001 | 0.122 | 0.052
DYNC1LI2 (UniProt O43237) | -0.04 | -0.071 | 0.035 | -0.028 | 0.013
CTSH (UniProt P09668) | 0 | -0.046 | -0.038 | -0.035 | 0.055
ELOVL1 (UniProt Q9BW60) | -0.16 | 0.145 | 0.045 | -0.134 | -0.05
EOGT (UniProt Q5NDL2) | 0.013 | -0.074 | 0.056 | -0.032 | 0.077
ESYT1 isoform 2 (UniProt Q9BSJ8) | -0.063 | -0.046 | 0.018 | 0.008 | -0.046
DCAF10 (UniProt Q5QP82) | 0.015 | -0.018 | 0.056 | 0.013 | -0.011

From the supplement of paper PMC10849652
